From the supplement of paper PMC10849652
The full data set covers some 7,900 targets. This sample favours those with a hit. About 0.6% of all pairs of compound and target were hits. A number with no mark means an inactive call.

Assays:
Experiment in all cases: log2 fold change, soluble protein after heating vs DMSO (PISA); higher = thermal stabilisation; K562 cells, 10 uM, 30 min; active = over 0.2 and 3.5 SD of the protein, either way, in both replicates (recomputed)
[1] = compound: C#Cc1cccc(Nc2ncnc3cc(OCCOC)c(OCCOC)cc23)c1 [erlotinib]
Procedure, shortened: (§1)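 Soluble protein was quantified by TMTpro 16plex LC-MS/MS after channel sums were equalised. It was obtained as the supernatant after 21,000xg for 90 min from pooled aliquots of K562 cells (2×10^6 cells/mL, 10 μM compound, 30 min) heated for 3 min across 48°C-58°C and extracted in PBS with 0.5% NP-40 at 4°C. Thermal stability values are relative to control samples and come from duplicates. They are given as log2 fold changes.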

[2] = compound: C/C(=N\NC(=O)C1=CC(=CC=C1)S(=O)(=O)N2CCOCC2)/C3=C(C=CC(=C3)Cl)O
Procedure, shortened: as §1

[3] = compound: C1=CC(=C(C=C1Cl)C2=NC3=NC=CN=C3C(=N2)NC4=CC=NC=C4)F
Procedure, shortened: as §1

[4] = compound: C1=CC(=CC=C1C2=NC3=C(N2)C=C(C=C3)C(=O)N)OC4=CC=C(C=C4)Cl
Procedure, shortened: as §1

[5] = compound: C1=CC2=C(C=CC(=C2)/C=C\3/C(=O)NC(=NCC4=CC=CS4)S3)N=C1
Procedure, shortened: as §1

[6] = compound: C1=CC2=NC=CN=C2C=C1/C=C/3\C(=O)NC(=O)S3
Procedure, shortened: as §1

[7] = compound: C1=CC=C(C=C1)C2=NC(=C(N2)C3=CC=NC=C3)C4=CC(=C(C=C4)Cl)O
Procedure, shortened: as §1

[8] = compound: C1=CC=C2C(=C1)C3=NNC4=CC=CC(=C43)C2=O
Procedure, shortened: as §1

[9] = compound: C1CCN(C1)C(=O)NC2=CC=CC(=C2)NC3=NC=C(C(=N3)NCCC4=CN=CN4)Br
Procedure, shortened: as §1

[10] = compound: C1CN(CCC1(CC2=CC=C(C=C2)Cl)N)C3=NC=NC4=C3C=CN4
Procedure, shortened: as §1

UniProt O14929, sequence (O14929 whole entry, looked up): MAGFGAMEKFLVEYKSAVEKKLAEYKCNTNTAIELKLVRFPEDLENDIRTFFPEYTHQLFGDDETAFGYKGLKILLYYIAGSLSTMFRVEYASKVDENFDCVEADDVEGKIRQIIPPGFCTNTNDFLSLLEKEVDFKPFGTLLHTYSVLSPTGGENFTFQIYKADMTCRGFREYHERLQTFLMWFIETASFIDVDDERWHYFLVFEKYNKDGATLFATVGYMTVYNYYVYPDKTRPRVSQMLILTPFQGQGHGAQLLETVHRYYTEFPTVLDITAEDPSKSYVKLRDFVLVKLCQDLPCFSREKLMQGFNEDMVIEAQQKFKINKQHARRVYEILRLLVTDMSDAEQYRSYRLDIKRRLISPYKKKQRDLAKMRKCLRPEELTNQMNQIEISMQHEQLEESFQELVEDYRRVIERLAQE
UniProt Q16774, sequence (Q16774 whole entry, looked up): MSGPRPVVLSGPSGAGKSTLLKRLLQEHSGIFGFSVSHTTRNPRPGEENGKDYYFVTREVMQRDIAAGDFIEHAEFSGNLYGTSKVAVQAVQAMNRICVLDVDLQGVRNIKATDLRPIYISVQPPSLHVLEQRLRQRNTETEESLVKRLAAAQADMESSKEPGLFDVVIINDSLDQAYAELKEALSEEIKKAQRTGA
UniProt P06865, sequence (P06865 whole entry, looked up): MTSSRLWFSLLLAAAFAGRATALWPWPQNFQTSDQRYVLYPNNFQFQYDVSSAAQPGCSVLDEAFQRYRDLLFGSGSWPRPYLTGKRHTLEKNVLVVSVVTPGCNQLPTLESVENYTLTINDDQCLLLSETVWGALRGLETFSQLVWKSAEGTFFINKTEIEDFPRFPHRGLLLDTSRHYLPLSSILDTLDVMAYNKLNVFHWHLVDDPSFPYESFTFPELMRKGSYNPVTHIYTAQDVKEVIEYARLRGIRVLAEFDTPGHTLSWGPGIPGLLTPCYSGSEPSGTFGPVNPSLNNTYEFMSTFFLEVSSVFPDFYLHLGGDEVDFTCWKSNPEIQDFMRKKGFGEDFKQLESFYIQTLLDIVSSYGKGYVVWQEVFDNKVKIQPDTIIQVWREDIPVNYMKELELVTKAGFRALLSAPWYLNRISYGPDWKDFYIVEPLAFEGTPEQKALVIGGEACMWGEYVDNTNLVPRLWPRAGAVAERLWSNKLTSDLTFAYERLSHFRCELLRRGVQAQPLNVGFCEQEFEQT
UniProt O43427, sequence (O43427 whole entry, looked up): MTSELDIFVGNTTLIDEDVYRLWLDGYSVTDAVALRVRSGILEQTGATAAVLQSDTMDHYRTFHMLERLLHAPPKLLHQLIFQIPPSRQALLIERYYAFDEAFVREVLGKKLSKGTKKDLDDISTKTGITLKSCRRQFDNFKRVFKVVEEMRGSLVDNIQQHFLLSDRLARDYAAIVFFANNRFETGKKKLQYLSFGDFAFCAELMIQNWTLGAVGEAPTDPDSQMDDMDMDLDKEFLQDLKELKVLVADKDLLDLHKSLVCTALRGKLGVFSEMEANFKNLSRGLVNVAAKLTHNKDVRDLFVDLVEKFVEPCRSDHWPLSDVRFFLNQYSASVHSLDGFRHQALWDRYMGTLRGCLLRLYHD
UniProt Q14C86, sequence (Q14C86 whole entry, looked up): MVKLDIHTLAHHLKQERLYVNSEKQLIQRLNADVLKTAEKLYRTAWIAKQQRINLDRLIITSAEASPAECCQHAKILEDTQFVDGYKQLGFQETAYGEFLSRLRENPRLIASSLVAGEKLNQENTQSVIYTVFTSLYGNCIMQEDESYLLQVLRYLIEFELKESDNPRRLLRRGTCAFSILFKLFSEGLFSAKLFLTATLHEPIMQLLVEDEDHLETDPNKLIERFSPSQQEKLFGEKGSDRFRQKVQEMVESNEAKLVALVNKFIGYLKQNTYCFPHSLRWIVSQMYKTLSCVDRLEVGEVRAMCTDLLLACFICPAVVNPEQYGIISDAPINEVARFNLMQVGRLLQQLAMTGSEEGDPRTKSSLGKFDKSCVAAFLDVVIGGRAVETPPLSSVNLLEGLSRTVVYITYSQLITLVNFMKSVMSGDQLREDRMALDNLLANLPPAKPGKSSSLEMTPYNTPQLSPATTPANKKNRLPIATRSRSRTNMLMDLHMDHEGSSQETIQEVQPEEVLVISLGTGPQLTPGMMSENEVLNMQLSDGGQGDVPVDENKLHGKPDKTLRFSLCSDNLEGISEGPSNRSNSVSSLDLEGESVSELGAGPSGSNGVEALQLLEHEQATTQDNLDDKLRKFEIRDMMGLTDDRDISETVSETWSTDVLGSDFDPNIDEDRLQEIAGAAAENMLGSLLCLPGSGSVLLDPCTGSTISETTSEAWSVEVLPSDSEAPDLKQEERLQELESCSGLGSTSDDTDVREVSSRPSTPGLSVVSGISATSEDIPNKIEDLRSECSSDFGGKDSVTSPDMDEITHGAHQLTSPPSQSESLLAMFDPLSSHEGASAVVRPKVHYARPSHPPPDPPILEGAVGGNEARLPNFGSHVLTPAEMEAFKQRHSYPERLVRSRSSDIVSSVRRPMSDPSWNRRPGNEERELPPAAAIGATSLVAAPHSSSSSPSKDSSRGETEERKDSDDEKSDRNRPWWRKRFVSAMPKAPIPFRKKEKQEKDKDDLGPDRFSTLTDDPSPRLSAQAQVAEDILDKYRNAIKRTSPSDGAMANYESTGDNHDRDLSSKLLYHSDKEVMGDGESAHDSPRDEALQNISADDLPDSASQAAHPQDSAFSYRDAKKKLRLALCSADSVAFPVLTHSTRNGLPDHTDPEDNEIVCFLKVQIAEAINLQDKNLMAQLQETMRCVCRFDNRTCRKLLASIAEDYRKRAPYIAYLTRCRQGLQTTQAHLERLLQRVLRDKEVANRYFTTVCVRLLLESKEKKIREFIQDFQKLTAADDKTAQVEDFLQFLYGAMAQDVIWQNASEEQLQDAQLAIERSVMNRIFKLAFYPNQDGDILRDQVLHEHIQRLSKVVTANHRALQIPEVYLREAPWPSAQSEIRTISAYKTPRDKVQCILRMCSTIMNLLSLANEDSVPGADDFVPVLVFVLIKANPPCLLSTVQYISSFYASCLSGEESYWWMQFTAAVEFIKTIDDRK
UniProt P04066, sequence (P04066 whole entry, looked up): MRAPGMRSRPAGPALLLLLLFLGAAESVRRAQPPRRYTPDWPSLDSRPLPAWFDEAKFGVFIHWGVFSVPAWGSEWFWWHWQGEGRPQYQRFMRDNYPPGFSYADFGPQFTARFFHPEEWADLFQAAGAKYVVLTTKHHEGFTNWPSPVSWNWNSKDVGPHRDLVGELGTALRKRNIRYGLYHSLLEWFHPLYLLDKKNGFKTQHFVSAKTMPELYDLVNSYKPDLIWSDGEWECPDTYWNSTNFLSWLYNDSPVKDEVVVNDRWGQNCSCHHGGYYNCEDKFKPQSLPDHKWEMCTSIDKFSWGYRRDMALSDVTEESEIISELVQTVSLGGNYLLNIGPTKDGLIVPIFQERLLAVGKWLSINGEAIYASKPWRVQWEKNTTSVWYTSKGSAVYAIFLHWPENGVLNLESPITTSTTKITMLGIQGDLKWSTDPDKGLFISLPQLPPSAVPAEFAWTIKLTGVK
UniProt P69905, sequence (P69905 whole entry, looked up): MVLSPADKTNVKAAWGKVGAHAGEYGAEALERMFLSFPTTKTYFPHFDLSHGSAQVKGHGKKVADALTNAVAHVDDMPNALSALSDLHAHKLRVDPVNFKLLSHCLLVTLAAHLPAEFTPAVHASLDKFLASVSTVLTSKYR
UniProt P06280, sequence (P06280 whole entry, looked up): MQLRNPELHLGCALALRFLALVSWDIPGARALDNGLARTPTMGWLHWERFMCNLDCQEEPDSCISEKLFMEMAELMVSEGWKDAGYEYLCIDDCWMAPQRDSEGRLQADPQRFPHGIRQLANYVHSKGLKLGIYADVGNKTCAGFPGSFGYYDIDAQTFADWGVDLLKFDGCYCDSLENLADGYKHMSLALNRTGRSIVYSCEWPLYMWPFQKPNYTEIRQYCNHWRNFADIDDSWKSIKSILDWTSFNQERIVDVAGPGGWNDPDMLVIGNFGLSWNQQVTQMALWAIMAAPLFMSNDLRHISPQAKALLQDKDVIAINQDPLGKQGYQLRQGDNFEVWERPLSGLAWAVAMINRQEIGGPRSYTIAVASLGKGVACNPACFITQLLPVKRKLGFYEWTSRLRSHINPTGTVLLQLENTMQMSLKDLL
UniProt P22570, sequence (P22570 whole entry, looked up): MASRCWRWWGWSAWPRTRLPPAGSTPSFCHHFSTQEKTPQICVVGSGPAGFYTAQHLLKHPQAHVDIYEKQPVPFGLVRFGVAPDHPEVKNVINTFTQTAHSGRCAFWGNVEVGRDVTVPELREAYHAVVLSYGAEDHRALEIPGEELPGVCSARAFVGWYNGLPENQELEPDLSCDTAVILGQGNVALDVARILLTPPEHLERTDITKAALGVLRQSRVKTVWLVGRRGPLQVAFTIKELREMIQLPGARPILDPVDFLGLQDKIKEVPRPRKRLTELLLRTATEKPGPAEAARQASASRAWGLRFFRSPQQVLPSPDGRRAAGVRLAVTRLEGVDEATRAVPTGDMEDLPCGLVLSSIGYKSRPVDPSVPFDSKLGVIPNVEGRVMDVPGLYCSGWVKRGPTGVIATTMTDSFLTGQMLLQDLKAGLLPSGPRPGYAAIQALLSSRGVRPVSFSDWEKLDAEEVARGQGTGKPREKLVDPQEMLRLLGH
UniProt P51570, sequence (P51570 whole entry, looked up): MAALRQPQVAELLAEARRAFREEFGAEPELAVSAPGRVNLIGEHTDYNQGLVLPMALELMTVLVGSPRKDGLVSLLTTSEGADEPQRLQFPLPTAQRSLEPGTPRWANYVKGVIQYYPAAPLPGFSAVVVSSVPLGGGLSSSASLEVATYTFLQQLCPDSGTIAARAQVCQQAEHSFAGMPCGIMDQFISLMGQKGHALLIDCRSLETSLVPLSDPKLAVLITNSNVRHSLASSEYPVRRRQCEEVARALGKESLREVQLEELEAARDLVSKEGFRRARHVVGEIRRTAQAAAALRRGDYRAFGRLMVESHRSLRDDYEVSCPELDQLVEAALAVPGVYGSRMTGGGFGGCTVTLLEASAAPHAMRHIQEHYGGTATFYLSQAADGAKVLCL

Row | Target | log2 fold change [1] | log2 fold change [2] | log2 fold change [3] | log2 fold change [4] | log2 fold change [5] | log2 fold change [6] | log2 fold change [7] | log2 fold change [8] | log2 fold change [9] | log2 fold change [10]
1 | FDXR isoform 7 (UniProt P22570) | 0.092 | 0.033 | 0.109 | -0.126 | 0.076 | -0.13 | 0.064 | 0 | 0.025 | 0.019
2 | FASTKD1 (UniProt Q53R41) | 0.207 | 0.219 | 0.142 | -0.051 | -0.072 | -0.033 | 0.281 | 0.093 | -0.108 | -0.014
3 | HBA1 (UniProt P69905) | -0.058 | 0.048 | 0.215 | 0.063 | 0.104 | 0.023 | 0.123 | -0.026 | -0.105 | 0.031
4 | HEXA (UniProt P06865) | 0.012 | -0.012 | 0.013 | 0.007 | 0.024 | 0.004 | -0.003 | -0.023 | 0.01 | 0.007
5 | HAT1 (UniProt O14929) | -0.048 | 0.036 | 0.044 | 0.048 | -0.075 | -0.045 | 0.03 | 0.027 | -0.055 | 0.069
6 | GPKOW (UniProt Q92917) | 0.099 | 0.116 | 0.016 | 0.016 | 0.057 | 0.013 | -0.016 | 0.029 | -0.011 | 0.001
7 | FUCA1 (UniProt P04066) | 0.01 | 0.024 | 0.049 | -0.007 | 0.031 | -0.004 | -0.004 | 0.044 | 0.012 | 0.018
8 | GALK1 isoform 2 (UniProt P51570) | 0.002 | 0.082 | 0.158 | -0.023 | -0.08 | 0.016 | 0.07 | 0.055 | -0.094 | 0.076
9 | HDAC1 (UniProt Q13547) | 1.14 (active) | 0.015 | 0.011 | -0.01 | 0.16 | 0.004 | 0.021 | -0.055 | -0.004 | -0.018
10 | FIBP (UniProt O43427) | 0.023 | 0.088 | 0.011 | -0.002 | 0.107 | -0.023 | -0.032 | 0.011 | -0.144 | 0.125
11 | GALC (UniProt P54803) | -0.023 | -0.002 | -0.051 | 0.041 | 0.009 | 0.028 | -0.017 | -0.011 | -0.032 | 0.08
12 | GOLGB1 isoform 2 (UniProt Q14789) | -0.152 | -0.045 | -0.312 (active) | -0.055 | 0.099 | 0.071 | -0.049 | -0.059 | -0.059 | -0.08
13 | ICAM1 (UniProt P05362) | 0.008 | 0.008 | 0.015 | 0.018 | -0.005 | -0.033 | -0.01 | -0.004 | -0.047 | 0.073
14 | GALNT1 (UniProt Q10472) | -0.001 | -0.014 | -0.069 | 0.022 | 0.031 | 0.006 | 0.06 | -0.003 | 0.004 | 0.06
15 | GATA1 (UniProt P15976) | 0.05 | 0.024 | -0.021 | -0.015 | 0.032 | 0.028 | -0.021 | -0.083 | 0.031 | -0.004
16 | GBE1 (UniProt Q04446) | 0.008 | 0.135 | 0.037 | -0.057 | 0.158 | -0.019 | -0.058 | -0.03 | -0.061 | -0.108
17 | HDHD2 (UniProt Q9H0R4) | 0.029 | 0 | 0.133 | 0.009 | 0.013 | 0.046 | -0.015 | -0.018 | -0.009 | 0.037
18 | GUK1 isoform 2 (UniProt Q16774) | 0.009 | 0.289 | 0.092 | 0 | 0.004 | 0 | -0.02 | 0.021 | -0.03 | 0.066
19 | GCC2 (UniProt Q8IWJ2) | -0.062 | 0 | -0.155 | -0.017 | -0.076 | 0.034 | -0.032 | -0.021 | -0.054 | -0.154
20 | GLUD1 (UniProt P00367) | 0.068 | -0.009 | 0.051 | 0.026 | 0.039 | -0.018 | -0.033 | 0 | 0.05 | -0.027
21 | H1FX (UniProt Q92522) | -0.285 | -0.189 | -0.379 | 0.016 | -0.12 | -0.012 | 0.033 | 0 | 0.076 | -0.101
22 | HAX1 (UniProt O00165) | 0.07 | -0.006 | -0.024 | -0.014 | 0.087 | 0.008 | 0.06 | 0.156 | 0.027 | -0.078
23 | HTATIP2 isoform 3 (UniProt Q9BUP3) | 0.016 | 0.112 | 0.016 | -0.02 | -0.143 | 0.005 | 0.012 | 0.033 | -0.039 | 0.005
24 | GAPVD1 isoform 6 (UniProt Q14C86) | 0.008 | 0.133 | -0.036 | -0.043 | 0.033 | 0.007 | 0.002 | 0.037 | -0.012 | -0.041
25 | FNTB (UniProt P49356) | 0.488 (active) | 0.028 | 0.203 | 0.028 | 0.208 | -0.024 | 0.091 | 0.107 | 0.326 | 0.065
26 | FNTA (UniProt P49354) | 0.245 | -0.033 | 0.116 | -0.017 | 0.075 | -0.009 | 0.051 | -0.034 | 0.065 | 0.106
27 | GLA (UniProt P06280) | 0.016 | 0.019 | -0.018 | -0.021 | -0.018 | -0.017 | -0.034 | -0.032 | 0.026 | 0.045
28 | GLUL (UniProt P15104) | -0.058 | 0.016 | 0.027 | 0.022 | -0.006 | -0.003 | -0.007 | -0.045 | -0.037 | 0.017
29 | FECH isoform 2 (UniProt P22830) | 0.191 | -0.179 | 0.349 | 0.206 | 0.162 | 0.048 | 0.429 | 0.135 | 0.172 | 0.046
30 | FAM91A1 (UniProt Q658Y4) | 0.005 | 0.019 | 0.168 | 0.082 | 0.019 | -0.017 | -0.033 | 0.069 | -0.057 | -0.152
